# Laboratory results reported in PubChem BioAssay (NCI).
# Compounds without any hit were thinned out: in the full panel of roughly 79,000, 15% have a hit. A number with no mark means an inactive call. Active and inactive are the calls of the source. No stated cut-off is given here; in the data, active means growth inhibition above about 70%; inactive means the rest.
# Experiments:
# [1] = NCI Yeast Anticancer Drug Screen. Data for the rad50 strain (AID 155);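 further: 0% = growth of vehicle-only cultures of the same strain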; settings: S. cerevisiae rad50 strain growth inhibition; at 50.0 µM; stronger effect = higher value
# In short: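 Genetically altered yeast (DNA repair pathway); compound treatment; growth inhibition vs vehicle ctrl.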
# [2] = NCI Yeast Anticancer Drug Screen. Data for the mec2-1 strain (AID 157); settings: S. cerevisiae mec2-1 strain, at 50.0 µM, stronger effect = higher value
# In short: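 Growth inhibition is read against vehicle-treated controls after compound exposure of the mec2-1 yeast strain, which is defective in DNA damage repair or cell cycle control.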
# [3] = NCI Yeast Anticancer Drug Screen. Data for the sgs1 mgt1 strain (AID 161);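 further: 0% = growth of cultures given vehicle only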; settings: S. cerevisiae sgs1 mgt1 strain, at 50.0 µM, stronger effect = higher value
# In short: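 Growth of a repair-deficient yeast mutant was monitored after compound treatment and expressed as inhibition relative to vehicle-treated cultures.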
# [4] = NCI Yeast Anticancer Drug Screen. Data for the cln2 rad14 strain (AID 165);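 further: 0% = growth equal to vehicle treated cultures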; settings: S. cerevisiae cln2 rad14 strain, at 50.0 µM, stronger effect = higher value
# In short: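 Growth inhibition, relative to vehicle-treated controls, is the read-out. The test organism is a yeast strain with defined genetic alterations, cln2 rad14.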
# [5] = NCI Yeast Anticancer Drug Screen. Data for the bub3 strain (AID 167); settings: S. cerevisiae bub3 mutant strain, at 50.0 µM, stronger effect = higher value
# In short: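 Yeast carrying a defined mutation is treated with each compound, and growth is compared with that of vehicle-exposed cells to give inhibition.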
# [6] = NCI Yeast Anticancer Drug Screen. Data for the mlh1 rad18 strain (AID 175); settings: S. cerevisiae mlh1 rad18 strain growth inhibition; at 50.0 µM; stronger effect = higher value
# In short: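 Cells of a genetically altered yeast strain, deficient in DNA damage repair, were treated with compound. Their growth was then compared with that of vehicle-treated cultures to give inhibition.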
SMILES,growth inhibition [1],growth inhibition [2],growth inhibition [3],growth inhibition [4],growth inhibition [5],growth inhibition [6]
Cc1cccc(NC(=O)OCCOC(=O)Nc2cccc(C)n2)n1,-15.1%,-11.6%,-19.4%,-9.25%,-11.1%,-1.15%
O=c1[nH]c2cc(Cl)ccc2c2cc(Cl)ccc12,39.9%,7.6%,16.6%,-3.3%,-0.3%,52.2%
N=C1N=C(N)C(CCCOc2cc(Cl)ccc2Cl)(CCCOc2cc(Cl)ccc2Cl)C(N)=N1,99% (active),95.5% (active),97.4% (active),98.5% (active),98.9% (active),98% (active)
CC(=O)Oc1ccc(C2(OC(C)=O)c3ccccc3C(=O)c3ccccc32)cc1,11.5%,9.9%,34.4%,34.1%,-8.5%,31.8%
OCCCN1CCN(CCO)CC1,-42%,-14.8%,-12.7%,-48.9%,4.25%,-2.25%
C[N+]1(C)CCCC(OC(=O)C(O)(c2ccccc2)c2ccccc2)C1 (stereo unspecified),38%,10.1%,15.6%,-18.9%,13.6%,27.7%
CC1(C)COC(c2c(F)cccc2Cl)=N1,3%,-13.8%,6.2%,22.4%,11.7%,13.2%
N#CSCCOCCOC(=O)NC1CCCCC1,10.2%,4.75%,14.7%,5.25%,16.2%,14.6%
COc1cc2[nH]c(-c3ccccc3)cc(=O)c2c(OC)c1OC,-11.3%,-3.65%,-8%,0.25%,8.85%,3.35%
CNc1ccc(C(=O)O)cc1,-7.8%,-14%,-2.25%,5.1%,-0.5%,-9.9%
CCCCCC(=O)C(C)(c1nc2nnc(NC(=O)Nc3ccc(Cl)cc3)n2[nH]c1=O)c1nc2nnc(NC(=O)Nc3ccc(Cl)cc3)n2[nH]c1=O,-42.8%,-21.6%,-24.3%,-45%,-38.8%,-32.5%
[N-]=[N+]=NCN1C(=O)C2C3C=CC(C2C1=O)C1C2C(=O)N(CN=[N+]=[N-])C(=O)C2C31 (stereo unspecified),-3.2%,-4.1%,-39.4%,4.4%,-25.8%,-42.1%
Cc1ccc(S(=O)(=O)CNC(=O)C(O)(O)C(F)(F)F)cc1,-24.9%,-2.5%,-9.45%,27.8%,-1.9%,-12.4%
O=[N+]([O-])c1ccc(NN=C2CCCCCC2)c([N+](=O)[O-])c1,5.95%,8.35%,8.3%,-99%,7.45%,-0.45%
CCOC(=O)C1C(=O)CC1(C)C (stereo unspecified),12.2%,6.9%,12.2%,36%,25.9%,21.8%
CCOC(=O)C1=C(C)N[C@H](c2ccccc2[N+](=O)[O-])N[C@H]1c1ccccc1[N+](=O)[O-],22.2%,19.7%,19.9%,7%,1.45%,9.25%
CC(=O)Oc1c(/C=C/c2ccccc2)c(OC(C)=O)c2cc(Br)ccc2c1OC(C)=O,13.1%,28.2%,25.2%,-27%,-17.2%,29.6%
O=c1c2ccccc2[nH]c2c(O)ccc(O)c12,18.3%,-1.65%,6.55%,7.65%,-1.55%,12.7%
CCOC(=O)/C=C/n1c2ccccc2c(=O)c2cc(OC)ccc21,-3.25%,-13.6%,-18.8%,3.6%,-8.95%,-2.4%
CC(=O)O[C@H]1CCN2C(=O)C=CC(OCc3ccccc3)C12 (stereo partly specified),3.8%,-15.3%,11.1%,13.2%,-5.95%,3.6%
Nc1ccccc1NC1CCN(Cc2ccccc2)CC1,27.2%,-3.35%,25.8%,33.5%,22.9%,19.1%
